Most compounds without a hit are left out; they make up all but 3.5% or so of the library.
Kir21 block: Kir2.1 (mouse) channel inhibition; HEK293-Kir2.1, FluxOR thallium flux fluorescence; active compounds read low; B-score at 10 µM; 310,000 compounds, 0.85% hits; AID 1672;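 active = fluorescence ratio B-score at or below minus 3 SD of library scores, with starting-brightness B-score within 2 SD, cut at about -4.2 in these data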;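 note: channel flux triggered by added potassium and thallium sulfate stimulus; B-score of peak minus minimum fluorescence over baseline after thallium stimulus; more negative B-score means stronger Kir2.1 block with less thallium influx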
ANO1 block: inhibitors of mouse TMEM16A calcium-activated chloride channel; Q8BHY3; HEK293 TMEM16A/YFP iodide influx fluorescence, ionomycin; normalized B-score (activity score, 25-100; higher = stronger inhibition) at 10 µM; 310,000 compounds, 1.2% hits; AID 588511;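 active = ratio plate-corrected score three or more library SD toward inhibition, starting fluorescence score within five deviations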;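 note: score derived from kinetic fluorescence span divided by baseline fluorescence per well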
KCNK3 inh: human KCNK3 channel inhibition, primary screen; AID 602410; 340,000 compounds, 0.84% hits; B-score at 10 µM; O14649; CHO-KCNK3 thallium flux, FluxOR fluorescence; active compounds read low;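 active = B-score under library mean minus 4 SD, starting fluorescence ratio at most library mean plus 5 SD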;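 note: more negative B-score means stronger inhibition of thallium flux through KCNK3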
Target sequence (O14649 whole entry, looked up): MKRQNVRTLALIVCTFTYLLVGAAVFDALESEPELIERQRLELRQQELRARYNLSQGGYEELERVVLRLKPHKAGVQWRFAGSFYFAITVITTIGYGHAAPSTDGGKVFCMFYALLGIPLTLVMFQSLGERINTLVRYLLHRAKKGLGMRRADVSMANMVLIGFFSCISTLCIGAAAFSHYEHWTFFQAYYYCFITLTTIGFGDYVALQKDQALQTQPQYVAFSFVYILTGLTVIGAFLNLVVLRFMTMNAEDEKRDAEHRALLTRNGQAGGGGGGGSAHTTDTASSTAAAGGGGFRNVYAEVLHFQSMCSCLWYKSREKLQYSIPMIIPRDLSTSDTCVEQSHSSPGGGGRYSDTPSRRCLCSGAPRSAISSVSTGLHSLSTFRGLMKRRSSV
ANO1 activ: activates or potentiates the mouse TMEM16A chloride channel; Q8BHY3; 340,000 compounds, 0.3% hits; B-score at 10 µM; HEK293 TMEM16A/YFP-H148Q/I152L, iodide quench fluorescence; active compounds read low;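 active = fluorescence-ratio B-score plate-corrected deviation score at least 3 library SD below zero, with starting fluorescence score within 5 deviations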;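 note: channel opened by trigger with iodide after compound preincubation; score built on the fluorescence ratio of max minus min over baseline; more negative score means more quench and so TMEM16A activation or potentiation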
KCNK9 block: inhibitors of human KCNK9 two-pore domain potassium channel. 310,000 compounds, 1.2% hits. HEK293 KCNK9, FluxOR thallium flux fluorescence; active compounds read low. B-score at 10 µM. Q9NPC2. AID 488922;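 active = ratio B-score over 3 SD below the library mean, with starting fluorescence within 5 SD of its mean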;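 note: negative B-score means less thallium flux so channel inhibition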
KCNK3 inh conf: confirmation of human KCNK3 two-pore domain potassium channel inhibitors; shares compounds with KCNK3 inh; CHO-KCNK3 thallium flux, FluxOR fluorescence; 0% buffer, 100% carvedilol maximal block; ratio percent of control, % at 10 µM; 2,400 compounds, 99% hits;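 active = ratio percent of control, averaged over triplicates, above buffer control mean plus 5 SD, cut at about 64% in these data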;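 note: ratio is the fluorescence rise from min to max over baseline after thallium stimulus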
KCNK3 noninduced: KCNK3 inhibitor counter-screen hit in non-induced cells | shares compounds with KCNK3 inh | non-induced KCNK3 parental cells, FluxOR thallium flux; active compounds read low | thallium flux ratio (lower = more inhibition) at 10 µM | 2,400 compounds, 40% hits | AID 651747;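 active = thallium flux ratio, averaged over three wells, more than 5 SD below the buffer control mean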;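 note: host cells are CHO cells without KCNK3 induction; ratio is peak minus trough fluorescence over baseline then normalized to buffer controls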
* marks the source's active call; other numbers are inactive results; i = inactive; x = no result given.

SMILES	Kir21 block	ANO1 block	KCNK3 inh	ANO1 activ	KCNK9 block	KCNK3 inh conf	KCNK3 noninduced
Cc1ccc(NC(=S)N2CCN(S(=O)(=O)c3ccc(F)cc3)CC2)cc1	0.02	i	i	i	i	x	x
O=C1/C(=C/c2cccnc2)Sc2ccccc21	-1.6	i	-9.6*	i	i	102*	i
CCc1nnc(NC(=O)CSc2nc(C)cs2)s1	-1.9	i	i	i	i	x	x
CC(OC(=O)CC1CCCCC1)C(=O)Nc1ccc(F)cc1 (stereo not drawn)	-2.4	i	i	i	i	x	x
O=C(NC1CCCCC1)N(Cc1nc2ccccc2c(=O)[nH]1)C1CCCCC1	1.2	i	i	i	i	x	x
Cc1cccc(Sc2c(C=O)c3ccccc3n2C)c1	-0.87	25*	-10*	i	i	110*	0.14*
Cc1sc2ncnc(N3CCN(Cc4ccccc4)CC3)c2c1-c1ccccc1	0.05	i	-9.6*	i	i	112*	0.16*
O=C(CNC(=O)c1cccc(F)c1)OCCOc1cccc(Cl)c1	1.1	i	-8.7*	i	i	104*	i
CC1CCC(C(C)C)C(OC(=O)CSc2nnc(N)s2)C1 (stereo not drawn)	-4.2*	i	-9.7*	i	i	110*	i
CCOC(=O)c1cc2c(=O)n3ccccc3nc2n(Cc2ccco2)c1=NC(=O)c1ccccc1OCC	-2.8	i	-8.8*	i	i	91*	i
CCC(=O)Nc1ccc(NC(=O)C23CC4CC(CC(C4)C2)C3)cn1	0.92	i	i	i	i	x	x
C/C(=N\NC(=O)Cn1nc(C)cc1C)c1ccc([N+](=O)[O-])cc1	0.02	i	i	i	i	x	x
Cc1cc(OCC(=O)Nc2ccccc2N2CCCC2)ccc1C(C)C	-0.92	i	-9*	i	i	112*	i
COc1ccc(C(=O)COc2ccccc2C(=O)Nc2ccccc2)cc1	0.39	i	-9.8*	i	i	108*	0.16*
CC(=O)Nc1ccc(NC(=O)CSc2nnc(-c3ccc4c(c3)OCO4)o2)cc1	x	x	i	i	x	x	x
O=C(Cc1ccc(F)cc1)Nc1nc(-c2ccc(F)c(F)c2)cs1	-0.02	i	-11*	i	i	130*	i
Cc1cccc(OCCCn2c(=O)oc3ccc(C)cc32)c1	0.22	i	-9.3*	i	i	94*	i
CCCCOc1ccc(C(=O)NCC(=O)NNC(=O)c2ccco2)cc1	x	x	i	i	x	x	x
Cc1oc(-c2ccc(Cl)cc2)nc1CN1CCCC(C(=O)NC2CC2)C1 (stereo not drawn)	1	i	i	i	i	x	x
CCc1nnc(NS(=O)(=O)c2ccc(N=Cc3c(C)[nH]n(-c4ccc(Cl)cc4)c3=O)cc2)s1	0.7	i	i	i	i	x	x
COc1ccc(OC)c(C2(O)CSC(=Nc3cccnc3)N2Cc2ccco2)c1 (stereo not drawn)	-0.34	i	-11*	i	i	0	i
Cc1ccc(-c2nnc(CSc3nnc(C)s3)o2)cc1	-0.67	i	i	i	i	x	x
O=C(Cn1c(=O)n(CC(=O)NCc2ccccc2)c2ccccc21)NCc1ccccc1	1.2	i	i	i	i	x	x
COc1ccccc1C(=O)Nc1ccc2c(c1)n(C)c(=O)n2C	0.38	i	i	i	i	x	x
CN(Cc1ccccc1F)C(=O)COc1ccc(C(=O)c2ccccc2)cc1	-2	i	-12*	i	-7.7*	119*	i
CCn1c2ccccc2c2nnc(SCC(=O)NC(CC(C)C)C(=O)OC)nc21 (stereo not drawn)	1.6	i	i	i	i	x	x
COc1ccc(Oc2nc(OC)cc(OC)n2)cc1	0.74	i	i	i	i	x	x
CN(CC(=O)Nc1cccc(F)c1)C(=O)c1cccc(S(=O)(=O)N2CC3(C)CC2CC(C)(C)C3)c1 (stereo not drawn)	0.02	i	i	i	i	x	x
CCOC(=O)c1sc(NC(=O)CSc2nnc(-c3ccco3)n2CC)c(C(=O)OCC)c1C	0.11	i	-12*	i	i	98*	i
COc1ccc(C)cc1NC(=O)c1nn(C)c(C(=O)Nc2cc(C)ccc2OC)c1[N+](=O)[O-]	0.01	i	-9*	i	i	81*	i

Source: PubChem (Johns Hopkins Ion Channel Center)
